USP17 inh: inhibitors of human USP17 deubiquitinase; purified USP17, Ub-rhodamine cleavage fluorescence, 3 h; inhibition, % at 50 µM; hit rate 6.5% among 47,000; AID 1645855
USP28 inh: inhibitors of human USP28 deubiquitinase | inhibition, % at 25 µM | purified USP28, Ub-rhodamine cleavage fluorescence, 30 min | Q96RU2 | hit rate 3% among 47,000
USP30 block: blocks human USP30 ubiquitin-rhodamine cleavage | inhibition, % at 25 µM | purified USP30, Ub-rhodamine cleavage fluorescence | hit rate 5.3% among 47,000 | Q70CQ3
Target sequence (Q70CQ3 whole entry, looked up): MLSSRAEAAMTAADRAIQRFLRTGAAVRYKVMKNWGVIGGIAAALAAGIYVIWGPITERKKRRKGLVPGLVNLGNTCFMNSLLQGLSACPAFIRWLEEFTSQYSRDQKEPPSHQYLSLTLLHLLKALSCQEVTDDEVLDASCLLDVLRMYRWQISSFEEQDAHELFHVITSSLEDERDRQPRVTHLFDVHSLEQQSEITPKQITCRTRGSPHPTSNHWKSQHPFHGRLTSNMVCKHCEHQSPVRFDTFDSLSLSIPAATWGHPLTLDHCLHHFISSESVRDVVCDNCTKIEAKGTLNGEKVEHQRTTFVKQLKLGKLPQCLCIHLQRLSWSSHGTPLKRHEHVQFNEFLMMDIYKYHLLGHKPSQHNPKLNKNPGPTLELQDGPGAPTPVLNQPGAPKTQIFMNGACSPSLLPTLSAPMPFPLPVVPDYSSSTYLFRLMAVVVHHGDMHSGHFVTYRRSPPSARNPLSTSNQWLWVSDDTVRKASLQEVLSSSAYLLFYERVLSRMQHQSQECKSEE
USP8 inh: human USP8 deubiquitinase inhibition. P40818. purified USP8, Ub-rhodamine cleavage fluorescence, 30 min. inhibition, % at 20 µM. hit rate 4.2% among 47,000
OTUD3 inh: blocks human OTUD3 ubiquitin-rhodamine cleavage. Q5T2D3. purified OTUD3, Ub-rhodamine fluorescence, 2 h. inhibition, % at 25 µM. hit rate 0.7% among 47,000. AID 1645858
USP10 inh: human USP10 deubiquitinase inhibition | Q14694 | purified USP10, Ub-rhodamine fluorescence, 60 min | inhibition, % at 20 µM | hit rate 1.1% among 47,000 | AID 1645856
* = called active by the depositor. An excerpt weighted towards active compounds, which were near 13% of everything screened. Rule as the data show it: active = inhibition above about 30%; inactive = the rest.

What do the screens show for `CCCCOC(=O)c1ccc(NC(=O)C(=O)CC(=O)c2ccc(OC)cc2)cc1`?
USP17 inh: 5; USP28 inh: -26; USP30 block: -75; USP8 inh: 77*; OTUD3 inh: -20; USP10 inh: 7

Results for CCOc1ccc(S(=O)(=O)NCc2ccccc2Cl)c2ccccc12 ?
USP17 inh: 32*; USP28 inh: 20; USP30 block: 45*; USP8 inh: 30*; OTUD3 inh: 24; USP10 inh: 15

Results for COc1ccc(C(=O)NCc2ccc(C(=O)Nc3ccccc3)o2)cc1 ?
USP17 inh: 3; USP28 inh: 6; USP30 block: 4; USP8 inh: 1; OTUD3 inh: 4; USP10 inh: -1

How did Cc1cc(C2CCCN2C(=O)Nc2ccc(C)c(Cl)c2)on1 (centres undefined) do in these assays?
USP28 inh: -12; USP30 block: -1; USP8 inh: -3; OTUD3 inh: -12; USP10 inh: 1

Results for Cc1nc2nc(CN(C(=O)COc3ccccc3)c3ccccc3)nn2c(C)c1Cl ?
USP17 inh: 4; USP28 inh: 9; USP30 block: 36*; USP8 inh: 12; OTUD3 inh: 13; USP10 inh: 2

Results for COc1cccc(-c2cc(=O)[nH]c(Nc3nc(C)c4ccccc4n3)n2)c1 ?
USP17 inh: 20; USP28 inh: 12; USP30 block: 58*; USP8 inh: 10; OTUD3 inh: 10; USP10 inh: -1

What do the screens show for `Cc1ccc(N(CCC(=O)Nc2ccc(C)c(F)c2)S(=O)(=O)c2ccc(C)cc2)cc1`?
USP17 inh: -4; USP28 inh: 0; USP30 block: -11; USP8 inh: 6; OTUD3 inh: -2; USP10 inh: 4

What do the screens show for `Cc1ccc(NC(=O)COc2ccc3oc4c(c3c2)CCCC4)cc1`?
USP17 inh: 14; USP28 inh: 17; USP30 block: 38*; USP8 inh: 30; OTUD3 inh: 16; USP10 inh: 9

How did COC(=O)C(Cc1ccccc1)NC(=O)CSc1nc2ccccc2[nH]1 (centres undefined) do in these assays?
USP17 inh: -28; USP28 inh: -10; USP30 block: 2; USP8 inh: -22; OTUD3 inh: -11; USP10 inh: 0

How did CCOCc1ccc(C(=O)N[C@H](C)c2nc3cc(-c4ccc(OC)cc4)ncn3n2)cc1 do in these assays?
USP17 inh: 13; USP28 inh: 22; USP30 block: 41*; USP8 inh: 4; OTUD3 inh: -2; USP10 inh: 35*

How did Cn1cc(C(=O)N2CCN(c3ccccc3Cl)CC2)nn1 do in these assays?
USP17 inh: -6; USP28 inh: -4; USP30 block: 7; USP8 inh: 2; OTUD3 inh: -3; USP10 inh: 0

What do the screens show for `COc1ccc(S(=O)(=O)N2CCCC2c2c(C)noc2C)cc1` (centres undefined)?
USP17 inh: 12; USP28 inh: 4; USP30 block: 24; USP8 inh: 21; OTUD3 inh: 13; USP10 inh: 3

How did O=S(=O)(Nc1cnc(N2CCCC2)nc1)c1ccc(Cl)c(Cl)c1 do in these assays?
USP17 inh: -3; USP28 inh: 3; USP30 block: -6; USP8 inh: -21; OTUD3 inh: -5; USP10 inh: 1

Results for Cc1cccc(CNC(=O)c2cnc3sc4c(n3c2=O)CCCC4)c1 ?
USP17 inh: 16; USP28 inh: 7; USP30 block: 37*; USP8 inh: 2; OTUD3 inh: 13; USP10 inh: 8

Results for CCc1nc(SCC(=O)Nc2cc(C)ccc2OC)c2oc3ccccc3c2n1 ?
USP17 inh: 41*; USP28 inh: 3; USP30 block: 42*; USP8 inh: 5; OTUD3 inh: 11; USP10 inh: 3

How did O=C1CN(Cc2ccc(F)cc2)S(=O)(=O)c2ccccc2N1Cc1ccccc1F do in these assays?
USP17 inh: 6; USP28 inh: 12; USP30 block: 21; USP8 inh: 8; OTUD3 inh: 18; USP10 inh: 4

What do the screens show for `COc1ccc(NC(=O)COC(=O)c2cccc(S(=O)(=O)N(C)c3cccc(Cl)c3)c2)c(OC)c1`?
USP17 inh: 1; USP28 inh: 5; USP30 block: 33*; USP8 inh: 1; OTUD3 inh: 3; USP10 inh: 7
